Laboratory results: article PMC5540273 (PLoS ONE, 2017)

The compounds below were run on T1, JNK3.
T1 construct: gene MAPK10
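Note: kd values determined as follow-up on hits from a single-replicate KINOMEscan panel screen.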

Point of comparison: `COC(=O)c1c(-c2ccccc2)c2cc(Cl)ccc2c(=O)n1Cc1ccc(S(C)(=O)=O)cc1`, Kd 0.014 µM. Against it:
- CN1CCC(n2cnc(-c3ccc(F)cc3)c2-c2ccnc(NC3CCNCC3)n2)CC1 [SB-229482] — 10-fold higher, 0.14 µM
- CCc1nc(-c2cccc(C)c2)c(-c2ccnc(NC(=O)c3ccccc3)c2)s1 — 14-fold higher, 0.19 µM

The compounds below were run on KIT.

Point of comparison: `COc1ccc(NC(=O)Nc2ccc(C)c(-c3ccc(C(=O)Nc4ccncc4)cc3)c2)cc1` [GSK1398475], Kd 0.044 µM. Against it:
- O=C(Nc1ccccc1)Nc1ccc(Oc2ccc3nccn3n2)cc1 — 2.3-fold higher, 0.099 µM
- COc1cc2c(Nc3cccc(NC(=O)c4ccccc4)c3)ncnc2cc1OCCCN1CCOCC1 [GSK223810] — 6.8-fold higher, 0.3 µM
- Cn1cc(-c2ccc3c(c2)CCN3C(=O)Cc2cccc(C(F)(F)F)c2)c2c(N)ncnc21 [GSK2606414] — 120-fold higher, 5.2 µM
- O=C(Nc1n[nH]c2nc(-c3ccco3)c(Br)cc12)c1ccc(CN2CCCC2)cc1.O=C(O)[C@H](O)[C@@H](O)C(=O)O [SB-742352] — 1.5-fold higher, 0.066 µM
- Cc1ccc(NC(=O)c2cccc(C#N)c2)cc1-c1ccc(C(=O)Nc2ccncc2)cc1 [GSK1398463] — 7-fold higher, 0.31 µM
- Cn1ccc2ncnc(Oc3ccc(NC(=O)Nc4cccnc4)c(Cl)c3)c21 — within 1.5-fold, 0.047 µM

The compounds below were run on MARK2.

`O=c1cc(N2CCOCC2)nc2n(Cc3cccc(Cl)c3)ccn12` [GSK2296823] and `CCn1c(-c2ccncc2)nc2cnccc21` [SB-735216] cannot be ordered by Kd: over 10 µM for the first, over 10 µM for the second.

Compound `Cl.Cn1ccc(-c2cccc(Nc3ccnc4cc(-c5nccs5)ccc34)c2)n1` [GW525701] has a Kd of over 10 µM.

Each compound was assayed on T2, MEK5.
T2 construct: gene MAP2K5

Point of comparison: `Cl.Cn1ccc(-c2cccc(Nc3ccnc4cc(-c5nccs5)ccc34)c2)n1` [GW525701], Kd 0.96 µM. Against it:
- CC(=O)Nc1n[nH]c2ncc(-c3ccccc3)cc12 [SB-548492] — 3.3-fold lower, 0.29 µM
- COc1ccc(-c2oc3ncnc(N)c3c2-c2ccc(OC)cc2)cc1 [SB-589132] — 3.1-fold higher, 3 µM
- OCCOCCn1ccc2ncnc(Nc3ccc(Oc4cccc(Cl)c4)c(Cl)c3)c21 — 4.8-fold lower, 0.2 µM
- Cl.c1ccc(Cn2ccc3cc(Nc4ncnc5ccccc45)ccc32)cc1 [GW275568] — within 1.5-fold, 0.77 µM
- COc1cc2c(Nc3cccc(NC(=O)c4ccccc4)c3)ncnc2cc1OCCCN1CCOCC1 [GSK223810] — within 1.5-fold, 0.94 µM
- Cl.c1ccc(Cn2ncc3cc(Nc4ncnc5ccccc45)ccc32)cc1 [GW273749] — 11-fold lower, 0.09 µM
- O=C(Nc1n[nH]c2nc(-c3ccco3)c(Br)cc12)c1ccc(CN2CCCC2)cc1.O=C(O)[C@H](O)[C@@H](O)C(=O)O [SB-742352] — 1.7-fold lower, 0.55 µM
- Oc1ccc2ncnc(Nc3ccc(OCc4ccccc4)cc3)c2c1 [GI262866] — 12-fold lower, 0.082 µM
- COc1cc2ncnc(Nc3ccc(OCc4ccccc4Br)c(Cl)c3)c2cc1OC.Cl [GI261590] — 9.8-fold lower, 0.098 µM
- CCc1nc(-c2cccc(N(C)S(=O)(=O)c3ccccc3)c2)c(-c2ccnc(Nc3ccc(N4CCN(C(C)=O)CC4)nc3)n2)s1 [GSK1645895] — 140-fold lower, 0.007 µM
- Cn1ccc2ncnc(Nc3ccc(Oc4cccc(Cl)c4)c(Cl)c3)c21 — 38-fold lower, 0.025 µM
- O=C(CCO)NCCn1ccc2ncnc(Nc3ccc(Oc4cccc(C(F)(F)F)c4)c(Cl)c3)c21 — 64-fold lower, 0.015 µM
- CS(=O)(=O)CCNCc1ccc(-c2ccc3ncnc(Nc4ccc(OCc5ccccc5)c(Cl)c4)c3c2)o1.Cl [GW574783] — within 1.5-fold, 1 µM
